According to PubChem BioAssay:

Experiment: binders of probe aFST on microarray, primary screen, stem cell growth factor project, biochemical, small-molecule microarray, fluorescence 635/667 (AID 1086);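 also: score merges 667 nm fluorescence with signal-to-noise of each printed compound spot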
Settings: higher = more signal

Structure (SMILES)	composite z-score
CC(C)C(=C=CC[C@@H](O)c1ccccc1OCCO)C[C@@H](O)c1cc(Cl)cc(Cl)c1O	0.704
COc1ccc(C#Cc2ccc3c(c2)[C@]2(C(=O)N3)[C@H](C(=O)Nc3nc4ccccc4s3)[C@H]3C(=O)O[C@H](c4ccccc4)[C@H](c4ccccc4)N3[C@@H]2c2ccc(OCCO)cc2)cc1	0.349
CC(=O)n1cc(C(O)C2C=CC3C(=O)N(c4ccccc4)C(=O)C3N2Nc2ccccc2F)c2ccccc21 (stereo unspecified)	-0.346
COCCOC(=O)N1C(=O)[C@@]2(c3cc(C#CC4(O)CCCCCC4)ccc31)[C@H](c1ccc(OCCO)cc1)N1[C@H](c3ccccc3)[C@H](c3ccccc3)OC(=O)[C@H]1[C@@H]2C(N)=O	0.48
COc1cc2c(cc1O)C(c1ccc(CN3CCCC3)cc1)N(Cc1ccc([N+](=O)[O-])o1)CC2 (stereo unspecified)	-0.21
COc1ccc(CCNC(=O)[C@@]2(C)c3ccccc3C(=O)N(Cc3cc(C(F)(F)F)cc(C(F)(F)F)c3)[C@H]2c2ccc(CO)cc2)cc1	0.169
